Measured values reported in PubChem BioAssay (NCATS).
Records with an inconclusive call do not appear. Where a call stands in place of a potency, no number is given. Calls of active or inactive are those of the source. Calls follow the shape of the dose curve; as a rule, active = well fitted inhibition curve with a large enough effect; inconclusive = small, poorly fitted or top-dose-only effect; inactive = no such curve, though single readings can be large or run the other way.

Test system: Zika virus NS2B-NS3 protease (unlinked complex)
Assay: Primary screen GU Rhodamine qHTS for Zika virus inhibitors: Unlinked NS2B-NS3 protease assay (AID 1347159); also: nearly all actives have a fitted effect of over 60% in size
Conditions: Recombinant ZIKV NS2B-NS3 protease, Rhodamine110 substrate fluorescence; series mostly up to 107 µM
In short: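 A qHTS format was used, with compound concentrations ranging up to 114 microM. Each compound was preincubated with 25 nM NS2B-NS3 protease, and the substrate was then added at 1.5 microM. Curves were fitted with a 4-parameter Hill model.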
Potency is read from the fitted curve at half-maximal effect.

Question: With CN1CCN(c2cccc(Nc3nc4c(-c5ccc(S(C)(=O)=O)cc5)cccn4n3)c2)CC1 as the compound, how does the Potency read?
Answer: inactive

Question: With Nc1[nH]nc2nnc(-c3c(-c4ccccc4)nn4ccccc34)cc12 as the compound, how does the Potency read?
Answer: inactive

Question: With c1ccc(CNc2nc(N3CCOc4ccccc43)nc3c2CCCC3)cc1 as the compound, how does the Potency read?
Answer: inactive

Question: For C[C@H](c1ccc(F)cc1CCCC(=O)O)N(c1cc(F)ccc1F)S(=O)(=O)c1ccc(Cl)cc1, which Potency is on record?
Answer: 14.1 µM (active)

Question: With O[C@@H](COc1cccc2ncccc12)CN1CCN(C2c3ccccc3[C@@H]3[C@H](c4ccccc42)C3(F)F)CC1 (some centres not stated) as the compound, how does the Potency read?
Answer: inactive

Question: Which Potency does the source give for NC(=O)c1noc([C@H](CCCC2CCCCC2)CC(=O)NO)n1 here?
Answer: inactive

Test system: not listed separately
Assay: qHTS to identify inhibitors of the type 1 interferon - major histocompatibility complex class I in skeletal muscle: primary screen against the NCATS Mechanism Interrogation Plate v5.0 (MIPE) Libary (AID 1347411); also: nearly all actives have a fitted effect of over 65% in size
Conditions: iHSKM cells + IFN-b, HiBiT-tagged MHC-I luminescence, 24 h; series mostly up to 45.8 µM
In short: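 Luminescence from HiBiT-tagged endogenous HLA-B*08:01 served as the MHC class I read-out. CRISPR-engineered C25cl48 human myoblasts received 4.0 ng/ml IFN-beta plus compound for 24 hrs, with an 11-point, 1:3 series topping at 46 uM final.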

Question: With CC(C)[C@H](O)C(=O)N[C@@H](C)C(=O)N[C@@H]1C(=O)N(C)CCc2ccccc21 as the compound, how does the Potency read?
Answer: inactive

Question: Which Potency does the source give for O=C(O)C1=CC(O)C(O)[C@H](O)C1 (some centres not stated) here?
Answer: inactive

Question: Which Potency does the source give for CN1CCN(c2cccc(Nc3nc4c(-c5ccc(S(C)(=O)=O)cc5)cccn4n3)c2)CC1 here?
Answer: 5.23 µM (active)

Question: For Nc1[nH]nc2nnc(-c3c(-c4ccccc4)nn4ccccc34)cc12, which Potency is on record?
Answer: inactive

Question: For COc1ccc2nc3cc(Cl)ccc3c(Nc3cc(CN4CCCC4)c(O)c(CN4CCCC4)c3)c2n1, which Potency is on record?
Answer: 18.6 µM (active)

Question: For Nc1ncnc2c1ncn2[C@@H]1O[C@H](CO)[C@@H](O)[C@@H]1O, which Potency is on record?
Answer: inactive

Question: Which Potency does the source give for c1ccc(CNc2nc(N3CCOc4ccccc43)nc3c2CCCC3)cc1 here?
Answer: inactive

Question: With Cc1cc2nc3c(=O)[nH]c(=O)nc-3n(CC(O)C(O)C(O)CO)c2cc1C (configuration not stated) as the compound, how does the Potency read?
Answer: inactive

Question: Which Potency does the source give for Cn1cc(-c2ccc3nnc(Sc4ccc5ncccc5c4)n3n2)cn1 here?
Answer: inactive

Question: With O=[N+]([O-])c1ccc(Nc2ccccc2-c2ccccc2)c2nonc12 as the compound, how does the Potency read?
Answer: 26.2 µM (active)

Question: For CC(=O)NCCC(=O)N[C@@H](CCC(N)=O)C(=O)N[C@@H](CO)C(=O)N[C@@H](CCC(N)=O)C(=O)N[C@@H](CCC(N)=O)C(=O)N[C@H](C(=O)N[C@@H](Cc1ccccc1)C(=O)N[C@]1(C)CCCCCCC=CCCC[C@@](C)(C(=O)N[C@@H](CCC(N)=O)C(=O)N[C@@H](CC(N)=O)C(N)=O)NC(=O)[C@H](CC(C)C)NC(=O)[C@H](CC(C)C)NC(=O)[C@@H](CCCNC(=N)N)NC(=O)[C@H](Cc2c[nH]c3ccccc23)NC(=O)[C@H](CC(C)C)NC(=O)[C@H](CC(N)=O)NC1=O)[C@H](C)O, which Potency is on record?
Answer: inactive

Question: With CN[C@@H]1CN(c2ccc3c(=O)c(C(=O)O)cn(-c4nccs4)c3n2)C[C@@H]1OC as the compound, how does the Potency read?
Answer: 5.09 µM (active)

Question: Which Potency does the source give for COC(=O)[C@H](c1ccccc1Cl)N1CCc2sccc2C1 here?
Answer: inactive

Question: Which Potency does the source give for Cc1cc(OCCCS(C)(=O)=O)cc(C)c1-c1cccc(COc2ccc3c(c2)OC[C@H]3CC(=O)O)c1 here?
Answer: inactive

Question: With CO[C@@H]1C(N(C)C(=O)c2ccccc2)C[C@H]2O[C@]1(C)n1c3ccccc3c3c4c(c5c6ccccc6n2c5c31)C(=O)NC4=O (some centres not stated) as the compound, how does the Potency read?
Answer: inactive

Question: Which Potency does the source give for NCC1CCC(C(=O)O)CC1 (configuration not stated) here?
Answer: inactive

Question: For CCCCCCCCCCCCCCCC(=O)O[C@H]1[C@@H](O)[C@@H](O)[C@@H]([C@H](NC(=O)[C@@H]2C[C@@H](CCC)CN2C)[C@H](C)Cl)O[C@@H]1SC, which Potency is on record?
Answer: inactive

Question: With C[C@H](c1ccc(F)cc1CCCC(=O)O)N(c1cc(F)ccc1F)S(=O)(=O)c1ccc(Cl)cc1 as the compound, how does the Potency read?
Answer: inactive

Question: Which Potency does the source give for Cc1ccc2c(=O)c3cccc(CC(=O)O)c3oc2c1C here?
Answer: inactive

Question: Which Potency does the source give for Cc1cn([C@@H]2C[C@@H](O)[C@H](CO)O2)c(=O)[nH]c1=O here?
Answer: inactive

Question: Which Potency does the source give for CCCC1OC2C[C@@H]3[C@H]4CCC5=CC(=O)C=C[C@]5(C)[C@H]4C(O)C[C@]3(C)[C@]2(C(=O)CO)O1 (some centres not stated) here?
Answer: inactive

Question: With CCC[C@H](N[C@@H](C)C(=O)N1[C@@H]2CCCC[C@H]2C[C@H]1C(=O)O)C(=O)OCC as the compound, how does the Potency read?
Answer: inactive

Question: With CCCCc1ccc(NS(=O)(=O)c2ccc(C)c(C(=O)N3CCN(c4cccc(C)c4C)CC3)c2)cc1 as the compound, how does the Potency read?
Answer: inactive

Question: For Cn1c(=O)c(Oc2ccc(F)cc2F)cc2cnc(NC3CCOCC3)nc21, which Potency is on record?
Answer: inactive

Question: Which Potency does the source give for COc1cccc(OC)c1-c1cc(C(=O)NC2(C(=O)O)C3CC4CC(C3)CC2C4)nn1-c1ccnc2cc(Cl)ccc12 (configuration not stated) here?
Answer: inactive

Question: With NC(=O)c1noc([C@H](CCCC2CCCCC2)CC(=O)NO)n1 as the compound, how does the Potency read?
Answer: inactive

Question: With CC(C)Oc1cc(Nc2nc(N[C@@H](C)c3ccc(F)cn3)ncc2Cl)[nH]n1 as the compound, how does the Potency read?
Answer: 1.65 µM (active)

Question: For CNC(=O)c1cc(Oc2ccc(NC(=O)Nc3ccc(Cl)c(C(F)(F)F)c3)c(F)c2)ccn1, which Potency is on record?
Answer: 23.4 µM (active)

Question: Which Potency does the source give for CCOc1ccccc1N=Nc1c(C)[nH]n(-c2nc(-c3ccccc3)cs2)c1=O here?
Answer: inactive

Question: Which Potency does the source give for N#CC(c1ccnc(NCCc2cccnc2)n1)c1nc2ccccc2s1 (configuration not stated) here?
Answer: 14.7 µM (active)

Question: Which Potency does the source give for Cc1ccc(S(=O)(=O)OCC(=O)Nc2ccc(C(=O)O)c(O)c2)cc1 here?
Answer: inactive
